# Data from publication PMC9911399, “Two distinct binding modes provide the RNA-binding protein RbFox with extraordinary sequence specificity”.
# Where a chain is given by its changes, count along the chain named. Whole data set: some 16,000 sequences, median “ka relative to ugcaugu” near 0.096, cut for the highest 2% near 0.35. Shown is part of a subset that was picked to be rich in the highest values.
# T1: RBFOX1 RRM RbFoxmut (Fox-RRM*) (Homo sapiens, UniProt Q9NWB1 109-208, R118D;E147R;N151S;E152T)
# T1 sequence: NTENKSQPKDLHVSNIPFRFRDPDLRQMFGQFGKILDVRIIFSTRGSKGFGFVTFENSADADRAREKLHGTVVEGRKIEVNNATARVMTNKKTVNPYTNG
# B1: CUGCGUG (DNA:RNA)
# RNA: GGGAGACCGGAAUUCAGAUUGUCCCUGCGUGUUAAAUCCCGUCGUAGCCACCA
# DNA 1: CAATCTGAATTCCGGTCTCCC
# DNA 2: TGGTGGCTACGACGGGATT
# B2: CCUAGCA (DNA:RNA)
# RNA: B1 RNA with U26C, G27U, C28A, U30C, G31A
# DNA 1: CAATCTGAATTCCGGTCTCCC
# DNA 2: TGGTGGCTACGACGGGATT
# B3: GUGCUUG (DNA:RNA)
# RNA: B1 RNA with C25G, G29U
# DNA 1: CAATCTGAATTCCGGTCTCCC
# DNA 2: TGGTGGCTACGACGGGATT
# B4: UCCGUGC (DNA:RNA)
# RNA: GGGAGACCGGAAUUCAGAUUGUCCUCCGUGCUUAAAUCCCGUCGUAGCCACCA
# DNA 1: CAATCTGAATTCCGGTCTCCC
# DNA 2: TGGTGGCTACGACGGGATT
# B5: UUGCUUG (DNA:RNA)
# RNA: B1 RNA with C25U, G29U
# DNA 1: CAATCTGAATTCCGGTCTCCC
# DNA 2: TGGTGGCTACGACGGGATT
# B6: UUGUUGC (DNA:RNA)
# RNA: B4 RNA with C26U, C27G, G28U
# DNA 1: CAATCTGAATTCCGGTCTCCC
# DNA 2: TGGTGGCTACGACGGGATT
# B7: UCCUUGC (DNA:RNA)
# RNA: B4 RNA with G28U
# DNA 1: CAATCTGAATTCCGGTCTCCC
# DNA 2: TGGTGGCTACGACGGGATT
# B8: GUCGUGC (DNA:RNA)
# RNA: B4 RNA with U25G, C26U
# DNA 1: CAATCTGAATTCCGGTCTCCC
# DNA 2: TGGTGGCTACGACGGGATT
# B9: CGGGAUC (DNA:RNA)
# RNA: B1 RNA with U26G, C28G, G29A, G31C
# DNA 1: CAATCTGAATTCCGGTCTCCC
# DNA 2: TGGTGGCTACGACGGGATT
# B10: GUCCCGU (DNA:RNA)
# RNA: B1 RNA with C25G, G27C, G29C, U30G, G31U
# DNA 1: CAATCTGAATTCCGGTCTCCC
# DNA 2: TGGTGGCTACGACGGGATT
# B11: CACCGGA (DNA:RNA)
# RNA: B1 RNA with U26A, G27C, U30G, G31A
# DNA 1: CAATCTGAATTCCGGTCTCCC
# DNA 2: TGGTGGCTACGACGGGATT
# B12: UGAUAUG (DNA:RNA)
# RNA: B1 RNA with C25U, U26G, G27A, C28U, G29A
# DNA 1: CAATCTGAATTCCGGTCTCCC
# DNA 2: TGGTGGCTACGACGGGATT
# B13: GUCCGGA (DNA:RNA)
# RNA: B1 RNA with C25G, G27C, U30G, G31A
# DNA 1: CAATCTGAATTCCGGTCTCCC
# DNA 2: TGGTGGCTACGACGGGATT
# B14: CGUAUCG (DNA:RNA)
# RNA: B1 RNA with U26G, G27U, C28A, G29U, U30C
# DNA 1: CAATCTGAATTCCGGTCTCCC
# DNA 2: TGGTGGCTACGACGGGATT
# B15: UGAUAUC (DNA:RNA)
# RNA: B4 RNA with C26G, C27A, G28U, U29A, G30U
# DNA 1: CAATCTGAATTCCGGTCTCCC
# DNA 2: TGGTGGCTACGACGGGATT
# B16: GGAUUGU (DNA:RNA)
# RNA: B4 RNA with U25G, C26G, C27A, G28U, C31U
# DNA 1: CAATCTGAATTCCGGTCTCCC
# DNA 2: TGGTGGCTACGACGGGATT
# B17: CGUCCGU (DNA:RNA)
# RNA: B1 RNA with U26G, G27U, G29C, U30G, G31U
# DNA 1: CAATCTGAATTCCGGTCTCCC
# DNA 2: TGGTGGCTACGACGGGATT
# B18: GUAUCGU (DNA:RNA)
# RNA: B1 RNA with C25G, G27A, C28U, G29C, U30G, G31U
# DNA 1: CAATCTGAATTCCGGTCTCCC
# DNA 2: TGGTGGCTACGACGGGATT
# B19: UGAUAUA (DNA:RNA)
# RNA: B1 RNA with C25U, U26G, G27A, C28U, G29A, G31A
# DNA 1: CAATCTGAATTCCGGTCTCCC
# DNA 2: TGGTGGCTACGACGGGATT
# B20: GUAUUGU (DNA:RNA)
# RNA: B4 RNA with U25G, C26U, C27A, G28U, C31U
# DNA 1: CAATCTGAATTCCGGTCTCCC
# DNA 2: TGGTGGCTACGACGGGATT
# B21: CGGAUUG (DNA:RNA)
# RNA: B1 RNA with U26G, C28A, G29U
# DNA 1: CAATCTGAATTCCGGTCTCCC
# DNA 2: TGGTGGCTACGACGGGATT
# B22: AUUCGUU (DNA:RNA)
# RNA: B1 RNA with C25A, G27U, G31U
# DNA 1: CAATCTGAATTCCGGTCTCCC
# DNA 2: TGGTGGCTACGACGGGATT
# B23: UUAGGAG (DNA:RNA)
# RNA: B1 RNA with C25U, G27A, C28G, U30A
# DNA 1: CAATCTGAATTCCGGTCTCCC
# DNA 2: TGGTGGCTACGACGGGATT
# B24: AGGCUCU (DNA:RNA)
# RNA: B1 RNA with C25A, U26G, G29U, U30C, G31U
# DNA 1: CAATCTGAATTCCGGTCTCCC
# DNA 2: TGGTGGCTACGACGGGATT
# B25: CGCGGGG (DNA:RNA)
# RNA: B1 RNA with U26G, G27C, C28G, U30G
# DNA 1: CAATCTGAATTCCGGTCTCCC
# DNA 2: TGGTGGCTACGACGGGATT
# B26: UCCAGCA (DNA:RNA)
# RNA: B4 RNA with G28A, U29G, G30C, C31A
# DNA 1: CAATCTGAATTCCGGTCTCCC
# DNA 2: TGGTGGCTACGACGGGATT
# B27: GGAUCGG (DNA:RNA)
# RNA: B1 RNA with C25G, U26G, G27A, C28U, G29C, U30G
# DNA 1: CAATCTGAATTCCGGTCTCCC
# DNA 2: TGGTGGCTACGACGGGATT
# B28: CACCACG (DNA:RNA)
# RNA: B1 RNA with U26A, G27C, G29A, U30C
# DNA 1: CAATCTGAATTCCGGTCTCCC
# DNA 2: TGGTGGCTACGACGGGATT
# B29: GUAUAUG (DNA:RNA)
# RNA: B1 RNA with C25G, G27A, C28U, G29A
# DNA 1: CAATCTGAATTCCGGTCTCCC
# DNA 2: TGGTGGCTACGACGGGATT
# B30: GGAUCGU (DNA:RNA)
# RNA: B4 RNA with U25G, C26G, C27A, G28U, U29C, C31U
# DNA 1: CAATCTGAATTCCGGTCTCCC
# DNA 2: TGGTGGCTACGACGGGATT
# B31: CGAUAUG (DNA:RNA)
# RNA: B1 RNA with U26G, G27A, C28U, G29A
# DNA 1: CAATCTGAATTCCGGTCTCCC
# DNA 2: TGGTGGCTACGACGGGATT
# B32: CGGAUCG (DNA:RNA)
# RNA: B1 RNA with U26G, C28A, G29U, U30C
# DNA 1: CAATCTGAATTCCGGTCTCCC
# DNA 2: TGGTGGCTACGACGGGATT
# B33: GGAUAUG (DNA:RNA)
# RNA: B1 RNA with C25G, U26G, G27A, C28U, G29A
# DNA 1: CAATCTGAATTCCGGTCTCCC
# DNA 2: TGGTGGCTACGACGGGATT
# B34: GGGAUCG (DNA:RNA)
# RNA: B1 RNA with C25G, U26G, C28A, G29U, U30C
# DNA 1: CAATCTGAATTCCGGTCTCCC
# DNA 2: TGGTGGCTACGACGGGATT
# B35: GGGAUUG (DNA:RNA)
# RNA: B1 RNA with C25G, U26G, C28A, G29U
# DNA 1: CAATCTGAATTCCGGTCTCCC
# DNA 2: TGGTGGCTACGACGGGATT
# B36: AGAUCGU (DNA:RNA)
# RNA: B4 RNA with U25A, C26G, C27A, G28U, U29C, C31U
# DNA 1: CAATCTGAATTCCGGTCTCCC
# DNA 2: TGGTGGCTACGACGGGATT
# B37: CGAUCGU (DNA:RNA)
# RNA: B1 RNA with U26G, G27A, C28U, G29C, U30G, G31U
# DNA 1: CAATCTGAATTCCGGTCTCCC
# DNA 2: TGGTGGCTACGACGGGATT
# Molecular target: T1, RBFOX1 RRM RbFoxmut (Fox-RRM*)
# Test: EMSA; HiTS-Eq, 1 nM pool, 10 min; buffer printed only for the single-RNA assays: 10 mM Tris pH 7.5, 150 mM NaCl, 3.4 mM EDTA, 0.001% NP-40, 30 C
# Conditions: tags: His6 N-terminal (pET28a); label: 5' 32P
# Summary of the method: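 These values rest on relative association constants, computed from read-count changes of each RNA species versus the control reaction and normalised to the cognate motif. Reads came from free RNA recovered by 8% native PAGE after purified RbFox RRM (wild type or mutant) at increasing concentrations was equilibrated for 10 min in 50 µL with 1 nM of a 5′-radiolabelled pool with 7 randomized nucleotides and DNA-annealed flanks.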
row,Binder,binding signal
1,B1,0.232 KA relative to UGCAUGU
2,B2,0.119 KA relative to UGCAUGU
3,B3,0.511 KA relative to UGCAUGU
4,B4,0.084 KA relative to UGCAUGU
5,B5,0.503 KA relative to UGCAUGU
6,B6,0.148 KA relative to UGCAUGU
7,B7,0.108 KA relative to UGCAUGU
8,B8,0.167 KA relative to UGCAUGU
9,B9,0.141 KA relative to UGCAUGU
10,B10,0.11 KA relative to UGCAUGU
11,B11,0.0666 KA relative to UGCAUGU
12,B12,0.437 KA relative to UGCAUGU
13,B13,0.0725 KA relative to UGCAUGU
14,B14,0.263 KA relative to UGCAUGU
15,B15,0.145 KA relative to UGCAUGU
16,B16,0.39 KA relative to UGCAUGU
17,B17,0.119 KA relative to UGCAUGU
18,B18,0.461 KA relative to UGCAUGU
19,B19,0.0947 KA relative to UGCAUGU

row,Binder,binding signal
1,B20,0.309 KA relative to UGCAUGU
2,B21,0.522 KA relative to UGCAUGU
3,B22,0.134 KA relative to UGCAUGU
4,B23,0.129 KA relative to UGCAUGU
5,B24,0.0577 KA relative to UGCAUGU
6,B25,0.0735 KA relative to UGCAUGU
7,B26,0.123 KA relative to UGCAUGU
8,B27,0.176 KA relative to UGCAUGU
9,B28,0.125 KA relative to UGCAUGU
10,B29,0.199 KA relative to UGCAUGU
11,B30,0.354 KA relative to UGCAUGU
12,B31,0.159 KA relative to UGCAUGU
13,B32,0.331 KA relative to UGCAUGU
14,B33,0.496 KA relative to UGCAUGU
15,B34,0.369 KA relative to UGCAUGU
16,B35,0.282 KA relative to UGCAUGU
17,B36,0.105 KA relative to UGCAUGU
18,B37,0.118 KA relative to UGCAUGU
